Test results taken from PubChem BioAssay.
Unmarked numbers belong to inactive results. The rule behind the calls is not given here.

What follows are compounds tested against Pantothenate synthetase (Mycobacterium tuberculosis (strain ATCC 25618 / H37Rv)) (UniProt P9WIL5) (assay: Recombinant Mtb pantothenate synthetase (PanC) inhibitors, coupled enzyme, confirmatory (AID 375;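 note: 0% = full reaction with vehicle and 100% = no enzyme background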)). Settings: coupled enzyme assay; at 10 µM, stronger effect = higher value.
Sequence of Pantothenate synthetase (Mycobacterium tuberculosis (strain ATCC 25618 / H37Rv)) (P9WIL5 whole entry, looked up): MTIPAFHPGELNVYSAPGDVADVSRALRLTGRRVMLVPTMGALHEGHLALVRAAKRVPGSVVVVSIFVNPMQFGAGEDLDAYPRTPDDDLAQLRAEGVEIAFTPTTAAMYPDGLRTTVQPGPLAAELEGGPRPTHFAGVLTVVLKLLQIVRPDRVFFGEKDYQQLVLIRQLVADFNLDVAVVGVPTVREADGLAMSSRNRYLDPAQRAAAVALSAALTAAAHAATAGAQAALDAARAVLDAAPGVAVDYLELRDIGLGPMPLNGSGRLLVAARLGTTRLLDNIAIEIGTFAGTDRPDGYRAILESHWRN
For `COc1ccc(NC(=O)Nc2ccccc2C)c(OC)c1`, the inhibition was 0%. `NC(=O)CN1C(=O)C(O)(CC(=O)c2ccccc2O)c2ccccc21` (stereo not given) was tested, and the inhibition was 0%. `CCCOc1nc(N)c(C#N)c(-c2ccccc2F)c1C#N` gave an inhibition of 4%. `CCCN(Cc1cc2ccc(C)cc2[nH]c1=O)C(=O)c1cccnc1` gave an inhibition of 2%. `CC1CC(C)CN(CC(=O)Nc2ccc(S(N)(=O)=O)cc2)C1` (stereo not given) gave an inhibition of 0%. `COc1ccc(-c2noc(-c3cc(Cl)ccc3Cl)n2)cc1OC` was tested, and the inhibition was 2%. For `COc1ccc(C(=O)NCCCCCC(=O)O)cc1OC`, the inhibition was 0%. `O=C1CSC(c2cn(-c3ccccc3)nc2-c2cccs2)N1CC1CCCO1` (stereo not given) gave an inhibition of 2%. With `Cc1ccc(C2=Nc3ccccc3NC(C)(c3ccc(C)o3)C2)o1` (stereo not given) the inhibition was 0%. `N#Cc1ccc(CSc2nnc(-c3cccs3)n2-c2ccccc2)cc1` was tested, and the inhibition was 0%. `Cc1ccc2c(c1)C1CCCC3C1N2CC(=O)N3Cc1ccccc1` (stereo not given) gave an inhibition of 0%. Compound `CC(NS(=O)(=O)c1ccc(OCC(=O)N2CCOCC2)c(Cl)c1)c1ccccc1` (stereo not given) has an inhibition of 1%. Compound `Cc1nnc(NC2CCCCC2)[nH]c1=O` has an inhibition of 3%. `Cc1ccc2cccc(SCC(=O)N3CCOCC3)c2n1` showed an inhibition of 5%. `COc1ccc(C(=O)Nc2ccc(Cl)c(Cl)c2)c(OC)n1` was tested, and the inhibition was 0%. `CCOC(=O)C1CCN(C(C)=C2C(=O)c3ccccc3C2=O)CC1` gave an inhibition of 2%. `COC(=O)Nc1ccc(S(=O)(=O)N2CCCCCC2)cc1` was tested, and the inhibition was 0%. Work on `COc1ccccc1NS(=O)(=O)c1ccc(OC)c(OC)c1` yielded an inhibition of 8%. In the case of `CCCc1c(O)nc(SCC(=O)NCCc2ccc(OC)c(OC)c2)[nH]c1=O`, the inhibition is reported as 0%. `CCCS(=O)(=O)N1CCN(Cc2ccc(OCc3ccccc3)c(OC)c2)CC1` was tested, and the inhibition was 4%. For `O=C(CSc1nnc(CNC(=O)c2cccs2)o1)Nc1cccc(C(F)(F)F)c1`, the inhibition was 0%. For `Cc1ccc(S(=O)(=O)N(C)CC(=O)NC2CC(C)(C)NC(C)(C)C2)cc1`, the inhibition was 0%. For `CCC(=O)Nc1nn(C)c2nc3c(C)cccc3cc12`, the inhibition was 0%. `CCOC(=O)c1cc2c(=O)n3cccc(C)c3nc2n(CC2CCCO2)c1=NC(C)=O` (stereo not given) was tested, and the inhibition was 7%. Work on `CCOC(=O)Cn1c2c(c(=N)c3ccccc31)CCC2` yielded an inhibition of 13%. `CC1CCN(S(=O)(=O)c2ccc(S(=O)(=O)NCC(=O)C(C)(C)C)cc2)CC1` showed an inhibition of 2%. Compound `O=S(=O)(c1ccccc1)N1CCN(C2CCCCCCC2)CC1` has an inhibition of 8%. In the case of `CCC(=O)OC1(C#CCOc2ccc(OC)cc2)CCN(C)CC1`, the inhibition is reported as 0%. Work on `O=C1C2CC=C(Cl)CC2C(=O)N1CNc1ccccn1` (stereo not given) yielded an inhibition of 0%. `CN(C)S(=O)(=O)c1ccc(S(=O)(=O)Nc2ccc3c(c2)oc2ccccc23)cc1` gave an inhibition of 0%. Work on `CCOC(=O)c1[nH]c(C)c(C(=O)N(C)C)c1C` yielded an inhibition of 0%. Work on `Cc1ccc(Cl)cc1NC(=O)CSc1nnc(C)n1-c1ccccc1` yielded an inhibition of 0%. For `CCN(CC)S(=O)(=O)c1ccc2c(c1)nc(SCn1nnc3ccccc3c1=O)n2CC`, the inhibition was 0%. `CN(C)CCCN1c2ccccc2Sc2ccc(C(F)(F)F)cc21` showed an inhibition of 0%. In the case of `CC(=O)c1ccc(NC(=O)CCc2c(C)nc3ncnn3c2C)cc1`, the inhibition is reported as 4%. `CCCn1c(=O)c(C(=O)NCc2ccccn2)c(O)c2ccccc21` was tested, and the inhibition was 0%. `Cc1ccc(C)c(Cn2c(=O)n(CCC(=O)NCc3ccco3)c(=O)c3sccc32)c1` gave an inhibition of 9%. In the case of `CCOC(=O)c1c(C)oc2c1c(C=NCc1ccccn1)c(O)c1ccccc12`, the inhibition is reported as 3%. Work on `COC(=O)c1sc(S(=O)(=O)Nc2ccc3cn[nH]c3c2)c(C(=O)OC)c1C` yielded an inhibition of 0%. With `Cc1cc(NCCN2CCCCC2)n2c(nc3ccccc32)c1C#N` the inhibition was 14%.
